Assay results taken from the supplement of paper PMC6555819.

What follows are sequences tested on LXRb:RXRa (NR concentration 270 nM, RXRa partner concentration 90 nM) (assay: PBM binding z-score (relative to random genomic background probes); higher = stronger binding; sequences stand for … in GC…GCGATTGACAGCGTAGAATGAAGG).
Method: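 Protein-binding microarray (Agilent 4x180K custom design, double-stranded 60-nt probes: 5' GC cap, 34-nt variable region, 24-nt constant primer region; full probe sequence given). Purified or IVT nuclear receptor:RXRα heterodimers (3:1 NR:RXRα, mostly 270:90 nM) or homodimers were incubated for 1 h in PBS with 2% milk and no ligand, then detected with Alexa488 antibodies. Fluorescence from o1-orientation probes (~5 replicates averaged) was converted to z-scores against 500 random hg19 background probes. Variable regions are seed direct-repeat (DR0–DR5) sites, all their single-nucleotide variants and half-site ablations.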

Sequence | PBM binding z-score
TAGCCGAGGTCATTCAGGGGCCAGTATAGAAAGC | 5.52
CGAACGAGGTCAAAGGACAGTGAAAGGCGACGTA | 4.81
AGTCAAAGTGCATCTAGGTAACGTAAGATATGCT | 0.11
CGTCCAAGGTCAATGCTAGATCAGTGAAAGCATT | 3.56
CGAACGAGGTCATCCAGGACAGTGAATACATTGA | 5.42
TCTGCTAGGTCATCGATGGTCAGCTAATCTGCTA | 1.73
AATACAGGGTCATCGTACGCCAGAGTACGCACAG | 4.92
CGAACTAGGTCGCCAGGACAGTGAAGAGGTTGGA | -0.222
CCTAGTTGGTCAAGGTCACATACGCTATAGGTAC | 3.56
ATCGAAAGGTCGTGAGGTAAGTATACAGAAAGGC | 3.5
TATACAAGGTCAAAGGCCAGAGTACGAATGTCGA | 5.46
AATACAAGGTCATCGTAGGCCAGAGTACGCACAG | 5.13
CCTCGGAGGACAGAAGGTCAAAGCTGTCCGCTTT | 3.1
ATCGAAAGGTCGAAGGTGCGTATACCCACCCGAA | 2.33
TCTAGTTGGTCTAAGGTCACACACTCGAAATGCG | 4.1
CGTCCAAGGTCGAAGGTCAGTGAAGAGATGACGG | 2.62
GTTACAGGGTCAAGGCCAGAGTACGCGTATTGAT | 3.64
CGAACAAGGTCACCAGGACAGTGAAGAGGTTGGA | 4.28
TCTGCTAGGTCAACGATGGTCAGTTAATCTGCTA | 1.72
TGAATGAGGTTAAATATCAGGGAACGTGGCGTCG | 1.79

Sequence | PBM binding z-score
AGAATGAGATTACCAAAGATCAGGGAAACGCTTG | -0.266
CGAACAAGGTCATCCAGGACAGTGAATACATTGA | 4.67
AGAATGAGGTTACTAAAGATCAGGGAAACGCTTG | 5.45
CGAACTAGGTCATTGACAGGACAATGAATAGTAA | 2.47
ATCGAAAGGTCCACGAGGTGAGTATACACCGTTT | -0.0349
CGAACTAGGTCAAGGACAGTAAATCTCCGCACGC | 1.45
CGTCCAAGGTCACGGTCAGTGAAAGAGACTCGAA | 4.76
CGCACTAGGTCATCCAGGACAGTGAATACATTGA | 2.21
TCTCGGAGGACACAAAGGTCAGAGCTTTCCAGAG | 3.15
ATATGTAGGTTAGGGTCAGTCAGAAAGTAGGGAA | 3
CGTCAAACTTCAACTAAGGTAACGTAAAGCACGC | 0.543
GATACAGGGTCGGCTAGAGGCCAGAGTATGGAAA | 0.129
GCTAGTTGGTCAGTAAAAGGTGACACACCGGTCG | 0.263
CCTACTGGGCCAAAAAGGTCATTGATGCCGATAA | 3.74
CCTTACGGGTCACGTGGTTATAGCACGACGAGCG | 3.48
TATAAAGGGTCAAAGGCCAGAGTACGAATGTCGA | 5.24
ATCGAAAGGTCGACCAGGTGAGTATACACCGTTT | 3.1
GGAACGAGGTCAAAGTTGATAGCATCTGTCGACG | 5.45
CGTCAAAGGTCAGCAGGTCAGTGAAAGCGACGTG | 4.97
AATACAGGGTAACTAGGCCAGAGTAGGTACGAAT | 0.0448
